“And” between values parts separate entries of the source, which are not always exact repeats. Equal values may be shown once. Inconclusive results are not listed. Unmarked numbers belong to inactive results. The source made the active and inactive calls. The call rests on the fitted dose curve; in most records, active means well fitted inhibition curve with a large enough effect; inconclusive means small, poorly fitted or top-dose-only effect; inactive means no such curve, though single readings can be large or run the other way.
On the % scale 0 is the no-effect control and ±100 the full control effect; potency means the concentration at half of the fitted maximal effect.

This experiment is described as follows: Primary qHTS for inhibitors of nuclear receptor binding SET domain protein 2 (NSD2) in an RCH-ACV wild type WT cells (2C) (AID 1645877). Further: nearly all actives have a fitted effect of over 70% in size. The following applies: RCH-ACV (leukaemia line) NSD2 WT (2C) viability, CellTiter-Glo, 72 h; series mostly up to 44.9 µM; activity change, negative = cell killing: at the top concentration.
With `Cc1ccc(NC(=O)c2ccc(CN3CCN(C)CC3)cc2)cc1Nc1nc(-c2cccnc2)cs1`, the Potency is 18.4 µM (active) and 14.8 µM (active).

For the compound `CCc1cc(-c2n[nH]c(C)c2-c2ccc3c(c2)OCCO3)c(O)cc1O`, the Potency is 7.42 µM (active).

As to `O=C(Nc1cccc2c(=O)cc(-c3nn[nH]n3)oc12)c1ccc(OCCCCc2ccccc2)cc1`, the “activity change, negative = cell killing” value is 7.09%.

`COc1cccc(OC)c1-c1cc(C(=O)NC2(C(=O)O)C3CC4CC(C3)CC2C4)nn1-c1ccnc2cc(Cl)ccc12` (stereo unspecified): the “activity change, negative = cell killing” value is -16.4%.

Take `CN1CCN(c2cccc(Nc3nc4c(-c5ccc(S(C)(=O)=O)cc5)cccn4n3)c2)CC1`: the Potency is 1.63 µM (active) and 8.33 µM (active).

`CCn1c(-c2nonc2N)nc2cncc(CNC3CCNCC3)c21`: the Potency is 11.5 µM (active).

For the compound `O=C(Nc1cccc(Cl)c1)Nc1ncc(CCNc2ncnc3ccsc23)s1`, the Potency was 0.0295 µM (active).

As for `CCNC(=O)c1noc(-c2cc(C(C)C)c(O)cc2O)c1-c1ccc(CN2CCOCC2)cc1`, the Potency is 18.3 nM (active) and 13.2 nM (active).

As to `CC(C)(O)CC(=O)NCCn1ccc2ncnc(Nc3ccc(Oc4cccc(C(F)(F)F)c4)c(Cl)c3)c21`, the Potency is 20.5 µM (active) and 13.2 µM (active).

For `CN(C)CC[C@H](CSc1ccccc1)Nc1ccc(S(=O)(=O)NC(=O)c2ccc(N3CCN(Cc4ccccc4-c4ccc(Cl)cc4)CC3)cc2)cc1[N+](=O)[O-]`, the Potency is 2.63 µM (active).

In the case of `COc1cc2c(cc1OC)CC(=O)N(CCCN(C)C[C@H]1Cc3cc(OC)c(OC)cc31)CC2`, the compound was classed as inactive.
